Sampled rows, rich in hits. Any-hit rate of the full collection: about 2.7%.
FAS-TE inh: FAS thioesterase domain inhibitors, primary screen, biochemical, fluorescence intensity, uHTS | inhibition, % at 15 µM | 0.67% of 360,000 active | AID 602261, 2012 | recombinant FAS-TE, OMFH fluorogenic substrate, fluorescence endpoint | Fatty acid synthase (Homo sapiens), P49327;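 active means compounds whose normalised, plate-corrected inhibition of enzyme fluorescence in the single-dose primary screen is 50% or more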
KLK7 zymogen act: proKLK7 zymogen activators, primary screen, biochemical, fluorescence intensity; Kallikrein-7 (Homo sapiens), P49862; purified proKLK7, EDANS-DABCYL substrate fluorescence; 100% is mature enzyme control, 0% vehicle; activation, % at 7 µM; 0.9% of 370,000 active; AID 652039, 2013;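 active means activation above the mean of all tested compounds plus 3 SD, computed per campaign excluding outliers beyond control limits, cut at about 13% in these data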
Neddyl block: inhibitors of cullin neddylation, primary screen, biochemical, TR-FRET, uHTS, NAE and Ubc12 | 0.58% of 360,000 active | calls only at 25 µM | AID 651699, 2012 | NEDD8-conjugating enzyme Ubc12 (Homo sapiens) + NEDD8-activating enzyme E1 regulatory …; in the data active means inhibition above about 36%
PfG6PD inh: PfG6PD enzyme inhibitors, primary screen, biochemical, fluorescence intensity, uHTS; glucose-6-phosphate dehydrogenase-6-phosphogluconolactonase (Plasmodium falciparum 3D7); PfGluPho enzyme, NADPH resazurin-diaphorase fluorescence; inhibition, % at 20 µM; 0.78% of 350,000 active; AID 504690, 2011;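 active means inhibition reaching at least a set limit at 20 µM in the primary screen, cut at about 59% in these data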
A number is an active result; 0 = inactive; - = no result shown; + = active, no number; ! = a repeat was not active.

SMILES | FAS-TE inh | KLK7 zymogen act | Neddyl block | PfG6PD inh
CCN(CC)c1ccc(/C=N/NC(=O)c2ccc3nc[nH]c3c2)c(O)c1 | 0 | - | + | 0
CCC(=O)N1CCN(c2ccccc2NC(=O)c2ccc(-c3cccc([N+](=O)[O-])c3)o2)CC1 | 51.3 | 0 | 0 | 0
CCOC(=O)c1ccc(NC(=O)c2ncn3c2C(=O)NC[C@@H]3C)cc1 | 0 | 0 | 0 | 0
c1ccc(-[n+]2nc(Nc3cccc4ccccc34)sc2-c2c3ccccc3cc3ccccc23)cc1 | 0 | - | 0 | 83
O=C(Cc1ccc(Cl)c(Cl)c1)Nc1ccc(S(=O)(=O)Nc2ccon2)cc1 | - | 0 | - | -
COc1ccc(C2=NN(C(=O)CCCC(=O)O)C(c3cn(-c4ccccc4)nc3-c3ccccc3)C2)cc1 (stereo not given) | 0 | 0 | 0 | 0
CN1C(c2ccccc2)CC(C)(O)CC1c1ccccc1 (stereo not given) | - | 0 | - | -
O=C(Nc1sc2c(c1C(=O)O)CCC2)c1cccs1 | 0 | 0 | 0 | 0
CCCCCCCCN1CN2Cc3cc(F)ccc3C2CS1(=O)=O (stereo not given) | - | 0 | - | -
O=C(O)c1ccc2c(c1)S(=O)(=O)c1cc(N3CCN(c4cnccn4)CC3)ccc1C2=O | 0 | 0 | 0 | 0
CCCCCCNC(=O)N[C@@H](C(=O)NCCC[C@H]1CN2C(=NC[C@@H]2Cc2ccccc2)N1CCc1cccc(OC)c1)C(C)C | - | - | - | 64
CNc1cccccc1=S | 0 | 0 | 0 | 65
Cc1ccc(NS(=O)(=O)c2cc([N+](=O)[O-])ccc2NNC(=S)Nc2cccc(Cl)c2)c(C)c1 | 52 | - | 0 | 0
CCN=C1S/C(=C\c2ccc(-c3cccc(C(=O)O)c3)o2)C(=O)N1CC | 0 | - | + | 0
COc1ccc(S(=O)(=O)/N=C2/C=CC(=O)C(C)=C2C)cc1 | 0 | - | 0 | 62.0
Cn1c(SCCc2ccccc2)nnc1-c1ccco1 | - | 0 | - | -
CCN1CCCCC(NC(=O)c2ccccc2)C1=O (stereo not given) | - | 0 | - | -
O=C(N/N=C/c1ccc(O)cc1)c1[nH]c2ccc(Br)cc2c1-c1ccccc1 | 0 | 0 | - | 0
O=C(CN1C(=O)c2ccccc2C1=O)N1CCN(C2c3ccccc3-c3ccccc32)CC1 | 56.5 | 0 | 0 | 0
O=C(NCCCN1CCN(c2ccc(F)cc2)CC1)Nc1ccccc1 | - | 0 | - | -
Cc1cc(C(=O)COC(=O)c2ccccc2O)c(C)n1CC1CCCO1 (stereo not given) | 0 | 0 | 0 | 0
Cn1c(=O)n(C)c2cc([N+](=O)[O-])c(N3CCN(S(=O)(=O)c4ccc5ccccc5c4)CC3)cc21 | 65.6 | 0 | 0 | 0
C[C@@]12C(=O)Nc3ccc(Cl)cc3C(=O)N1[C@H]1c3ccccc3OC[C@@H]1[C@@H]2c1ccccc1 | 82.8 | - | 0 | 0
CCCCCCCCCCCC1=C(O)C(=O)C=C(O)C1=O | 61.5 | - | 0 | 0
CCCCn1c(SCC(N)=O)nc2ccc(N3CCOCC3)cc2c1=O | 0 | 16.1 | - | 0
SMILES | FAS-TE inh | KLK7 zymogen act | Neddyl block | PfG6PD inh
COc1ccc2c(c1)CO[C@H]([C@H](O)COC(C)=O)[C@H]2/C=C/c1ccccc1 | - | 0 | - | -
C=CCN1[C@H](C#N)[C@@H](c2ccc(C#Cc3cccnc3)cc2)[C@H]1CO | - | 0 | - | -
O=S1(=O)c2ccc(N3CCC[C@H]3CO)cc2O[C@H]2CCN1C2 | - | 0 | - | -
COc1ccc2c(c1)[C@H]1[C@H](CO2)[C@H](c2ccccc2)[C@]2(C)C(=O)N(Cc3ccc(C)cc3)CC(=O)N12 | 63.3 | - | 0 | 0
COc1ccccc1NS(=O)(=O)c1ccc(N/N=C/c2ccccc2OCC(=O)O)c([N+](=O)[O-])c1 | 0 | 0 | 0 | 0
Cc1nc2ccc(NC(=O)c3ccc(Cl)s3)cc2s1 | 0 | 13.2 | 0 | 0
O=C(O)c1cc(-c2ccc(/C=C3\NC(=O)N(c4ccc(Cl)cc4)C3=O)o2)ccc1Cl | 0 | 0 | + | 0
O=c1c2ccccc2n(Cc2ccno2)n1[C@@H](Cc1ccccc1)Cn1cc(-c2ccc(-c3ccccc3)cc2)nn1 | - | 0 | - | -
O=C1[C@H]2[C@@H](c3ccc(F)cc3)N3C(=O)N(c4ccc(Br)cc4)C(=O)[C@@]3(Cc3ccccc3)[C@H]2C(=O)N1C1CCCCC1 | 92 | 0 | 0 | 0
COCC(=O)N(C)c1nnc(-c2cnccn2)s1 | 0 | 32 | 0 | 0
COc1ccc(N2CCN(CCCNC(=O)CCOC(C)(C)C)CC2)cc1 | - | 0 | - | -
COC(=O)[C@]1(Cc2ccccc2)N[C@H](c2ccc(-c3ccc4c(c3)OCO4)cc2)[C@@H]2C(=O)N(C)C(=O)[C@@H]21 | 86 | 0 | 0 | 0
COC(=O)C1=C(C)NC(C)=C(C(=O)OC)C1C(=O)OCC(=O)N1c2ccccc2CC1C (stereo not given) | 0 | 0 | +! | 0
CCOC(=O)C1=C(Cc2ccc(Cl)cc2)C(=O)c2ccccc2C1=O | 0 | - | 0 | 94
COc1cc(C(=O)ON=C2C(C)=CC(=O)C=C2C)cc(OC)c1OC | 0 | 0 | 0 | 0
COc1ccc2c(c1)OC[C@H]1[C@H]2N2C(=O)c3cc(OC)c(OC)cc3NC(=O)[C@@]2(C)[C@H]1c1ccccc1 | 91.3 | 0 | 0 | 0
Cc1ccc(S(=O)(=O)N2CCN(c3cc4c(cc3[N+](=O)[O-])n(C)c(=O)n4C)CC2)cc1 | 0 | 0 | 0 | 0
Nc1ccc2c(S(=O)(=O)O)cccc2c1S(=O)(=O)O | 0 | 0 | + | 0
COc1cc(/C=C2\SC(c3ccc(C)cc3)=NC2=O)cc(OC)c1OC | 0 | - | 0 | 0
COc1ccc(/C=N/NC(=O)c2nc(-c3ccccc3)n(-c3ccccc3)n2)c(O)c1 | 0 | 0 | + | 0
O=C(Nc1ccc(NC(=O)c2cccc([N+](=O)[O-])c2)cc1)c1cccc([N+](=O)[O-])c1 | 0 | 0 | 0 | 0
O=C1CCC(=O)c2ccc3c4c(ccc1c24)CC3 | 0 | 0 | + | 0
CN1C[C@@H]2C(c3ccc(Cl)nc3)C3(c4ccc(C#N)cc4)CC2(C3)[C@H]1c1ccccc1 (stereo not given in full) | 0 | 0 | 0 | 0
C=CCn1c(SCC(=O)Nc2ccc(CCCC)cc2)nnc1-c1ccc(Cl)cc1 | - | 0 | - | -
C[C@H]1CN([C@@H](C)CO)S(=O)(=O)c2ccc(-c3ccc(C#N)cc3)cc2O[C@H]1CN(C)C(=O)CN(C)C | 0 | 0 | 0 | -
SMILES | FAS-TE inh | KLK7 zymogen act | Neddyl block | PfG6PD inh
COCCCNC(=O)CN1C(=O)C2CCCCN2C(=O)c2ccccc21 (stereo not given) | - | 0 | - | -
Cc1ccn2c(NC3CCCC3)c(-c3ccccn3)nc2c1 | 0 | 0 | + | 0
CCCNC(=O)c1ccccc1NC(=O)c1ccc2c(=O)n3c(nc2c1)CCC3 | 0 | 0 | + | 0
Cc1ccc(S(=O)(=O)/N=C2\C=C(Nc3ccc(O)cc3)C(=O)c3ccccc32)cc1 | 0 | - | 0 | 111
COc1cccc2c(=O)c3cccc(N)c3[nH]c12 | 0 | 0 | - | 0
O=c1[nH]sc2ccccc12 | 0 | 0 | 0 | 65.1
COCCNC(=O)CSc1nc(-c2ccc(OC)c(OC)c2)cc(C(F)(F)F)n1 | 0 | 0 | + | 0
CCc1c(C)nc2cc(-c3cc(OC)cc(OC)c3)nn2c1N1CCN(CCN2CCOCC2)CC1 | 0 | 0 | 0 | 0
COC(=O)c1ccc(-c2ccc3c(c2)[C@]2(CCC[C@@H](O)[C@@H]2NC(=O)CCc2ccccc2)C(=O)N3Cc2ccccc2)cc1 | - | 0 | - | -
Cc1cccc(OCC(=O)NCC(=O)N/N=C/c2ccc(O)cc2O)c1 | 0 | 0 | 0 | 0
Cc1cccc2c1N(C)C(=O)C2=O | 0 | 0 | 0 | 0
N#Cc1ccc(C23CC4(C2)[C@H](CN(P(=O)(c2ccccc2)c2ccccc2)[C@@H]4c2ccccc2)C3c2ccc(Cl)nc2)cc1 (stereo not given in full) | 72.5 | - | 0 | 0
CCC(=O)N1N=C(c2cccs2)CC1c1ccc(C)cc1 (stereo not given) | 0 | 0 | + | 0

Screening data deposited in PubChem by several laboratories.
